Assay results as given in PubChem BioAssay (NCATS).
Inconclusive results are not listed. The source made the active and inactive calls. The call rests on the fitted dose curve; in most records, active means well fitted cell-killing curve with a large enough effect; inconclusive means small, poorly fitted or top-dose-only effect; inactive means flat fitted curve, though single readings scatter.

assay: Cell Viability - LYMP1-003 - Assay at 40 hr (AID 964); settings: LYMP1-003 lymphoblastoid viability; series mostly up to 92.2 µM; activity change, negative = cytotoxic: at the top concentration; further: nearly all actives have a fitted effect of over 60% in size
Excerpt: NIH Chemical Genomics Center [NCGC]
NIH Molecular Libraries Screening Centers Network [MLSCN]
National Institutes of Environmental Health Sciences [NIEHS]
National Toxicology Program [NTP]
We have developed a 1536-well cell-based assay for quantitative high throughput screening (qHTS) against a number of cell lines to determine in vitro cytotoxicity of small molecules. This particular assay uses a human lymphoblastoid cell line (LYMP1-003) purchased from Coriell Institute for Medical Research.
NCGC Assay Protocol Summary:
The CellTiter-Glo luminescent cell viability assay (Promega) is a homogeneous method to measure the number of viable cells in culture. The end point readout of this assay is based on quantitation of intracellular ATP, an indicator of metabolic activity, using the luciferase reaction. Luciferase catalyzes the oxidation of beetle Luciferin to oxyluciferin and light in the presence of ATP. The luminescent signal is proportional to amount of ATP present.
Using the CellTiter-Glo luminescent cell viability assay, the amount of cellular ATP was measured in the lymphoblastoid cell line with complete culture medium following compound treatment for 40 hours. The assay was performed in opaque white Kalypsys 1536-well plates. In the screen, tetraoctylammonium bromide was used as positive control. Library compounds were measured for their ability to cause acute toxicity in the cell line, as reflected by a decrease in intracellular ATP levels, in a concentration-dependent manner. […] AC50 values were determined from concentration-response data modeled with the standard Hill equation.
qHTS protocol for CellTiter Glo lymphoblastoid cellular assay
[Step] [Parameter] [Value] [Description]
1. Reagent; 5 uL; 2500 lymphoblastoid cells/well
2. Time; 5 hr; 37 C incubation
4. Controls; 23 nL; Tetraoctylammonium bromide 6.4pM to 92 uM
5. Time; 40 hr; 37 C incubation
6. Reagent; 5 uL; CellTiter Glo reagent
7. Time; 30 min; Room Temperature
8. Detection; Luminescence; Viewlux plate reader
Keywords: cell viability, cytotoxicity, lymphoblastoid cell line, luminescence, NTPHTS, NTPHTS_NCGC, NIEHS, DSSTox, MLSMR, MLSCN, NIH Roadmap, qHTS, NCGC
On the % scale 0 is the no-effect control and ±100 the full control effect; potency means the concentration at half of the fitted maximal effect.

| Structure (SMILES) | Potency | activity change, negative = cytotoxic |
| --- | --- | --- |
| CC1=C(/C=C/C(C)=C/C=C/C(C)=C\C=O)C(C)(C)CCC1 | 50.1 µM (active) | – |
| O=[N+]([O-])c1ccccc1CCO | – | -10.6% (inactive) |
| CC(=O)c1cc(C)oc1C | – | 5.48% (inactive) |
| CCOCCOCC | – | -8.09% (inactive) |
| O=C(Cl)c1cccc([N+](=O)[O-])c1 | – | -4.64% (inactive) |
| CCCCCCCCC/C=C/CC1CC(=O)OC1=O (stereo not given) | – | -1.5% (inactive) |
| CCCCOCCOCCSC#N | – | -9.76% (inactive) |
| CCC(C)=O | – | -5.72% (inactive) |
| CC(C)(c1cc(Br)c(OCC(Br)CBr)c(Br)c1)c1cc(Br)c(OCC(Br)CBr)c(Br)c1 (stereo not given) | – | -4.66% (inactive) |
| COc1cccc(N)c1 | – | -9.05% (inactive) |
| CCCCC(=O)N(C)C | – | -3.44% (inactive) |
| O=[N+]([O-])c1ccc(CCO)cc1 | – | 2.74% (inactive) |
| Cc1ccc2ccccc2c1[N+](=O)[O-] | – | 0.405% (inactive) |
| Nc1cc(Cl)c([N+](=O)[O-])cc1O | – | -21.8% (inactive) |
| Cc1cccc2sc(N)nc12 | – | -2.34% (inactive) |
| CC(C)(C)c1ccc(OCC2CO2)cc1 (stereo not given) | – | -4.84% (inactive) |
| c1ccsc1 | – | -1.65% (inactive) |
| CC=O | – | -7.25% (inactive) |
| Cc1cccc(Br)c1 | – | -10.1% (inactive) |
| O=[N+]([O-])c1cc(C(F)(F)F)ccc1Cl | – | -3.45% (inactive) |

| Structure (SMILES) | Potency | activity change, negative = cytotoxic |
| --- | --- | --- |
| Cc1ccccc1C#N | – | 2.11% (inactive) |
| CC(=O)OC(C)C | – | -8.96% (inactive) |
| N#Cc1ccccc1 | – | -3.61% (inactive) |
| C=Cc1ccc(C=C)cc1 | – | -1.72% (inactive) |
| Cc1ccc(Br)cc1 | – | -6.74% (inactive) |
| O=Cc1c(Cl)cccc1Cl | – | -7.84% (inactive) |
| C1CCCC1 | – | -0.722% (inactive) |
| O=[N+]([O-])c1cccc(Cl)c1 | – | 3.06% (inactive) |
| COC(=O)CS | – | -14.7% (inactive) |
| Cc1cccc(C)c1O | – | -0.879% (inactive) |
| Cc1cc(C)cc([N+](=O)[O-])c1 | – | -2.87% (inactive) |
| O=C(O)CNC(=O)c1ccc(CO)o1 | – | -2.2% (inactive) |
| Cc1cccc(C(=O)O)c1 | – | 1.18% (inactive) |
| FC(F)(F)c1ccccc1Cl | – | -2.58% (inactive) |
| c1ccc2n[nH]nc2c1 | – | 3.91% (inactive) |
| CCOC(=O)C(C)C(C)=O (stereo not given) | – | -5.05% (inactive) |
| CC(CCl)OC(C)CCl (stereo not given) | – | -3.33% (inactive) |
| CCOc1ccccc1N | – | -7.08% (inactive) |
| Clc1cc(Cl)cc(Cl)c1 | – | -4.67% (inactive) |
| ON=C1CCCCC1 | – | -4.92% (inactive) |
